The source of these data is the supplement of paper PMC6607015.

Counter-ions that a name gives are not always drawn.

This assay concerns HeLa MZ. The assay can be described thus: LBPA endosome anti-LBPA integrated intensity (sum per cell), Z-score; higher = more LBPA staining. The conditions noted are these: compound concentration in added solution (µM; 5 µl added to 20 µl cells): 10; 18 h. The procedure, abridged: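 Duplicate 384-well imaging plates were prepared with 5 µl of 10 µM compound solution per well, and 3,500 HeLa MZ or A431 cells in 20 µl were added on top. Following 18 h of incubation and fixation in 4% PFA, cells received 6C4 anti-LBPA antibody, filipin, propidium iodide and CellTracker green. Four images per well at 20× were segmented in MetaXpress to yield per-cell integrated LBPA or filipin intensity, whole-cell or within LBPA endosomes. These intensities are reported as Z-scores normalised in AcuityXpress.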
As for `CCN1CCC[C@H]1CNC(=O)c1c(OC)ccc(Br)c1OC` [Remoxipride Hydrochloride], the “LBPA endosome anti-LBPA integrated intensity (z-score)” value stood at 0.278.

As for `CN(C(=O)C(Cl)Cl)c1ccc(OC(=O)c2ccco2)cc1` [Diloxanide furoate], the “LBPA endosome anti-LBPA integrated intensity (z-score)” value is -0.529.

With `CCn1cc(C(=O)O)c(=O)c2ccc(C)nc21` [Nalidixic acid sodium salt], the “LBPA endosome anti-LBPA integrated intensity (z-score)” value was -0.884. `O=C1CCc2cc(OCCCCc3nnnn3C3CCCCC3)ccc2N1` [Cilostazol]: the “LBPA endosome anti-LBPA integrated intensity (z-score)” value is -0.0616. Turning to `CNC(=C[N+](=O)[O-])NCCSCc1ccc(CN(C)C)o1` [Ranitidine hydrochloride], the “LBPA endosome anti-LBPA integrated intensity (z-score)” value turned out to be 0.0515. On to `CCc1cccc2c3c([nH]c12)C(CC)(CC(=O)O)OCC3` (stereo not drawn) [Etodolac], for which the “LBPA endosome anti-LBPA integrated intensity (z-score)” value was -1.97.

In the case of `Nc1c2c(nc3ccccc13)CCCC2` [Tacrine hydrochloride], the “LBPA endosome anti-LBPA integrated intensity (z-score)” value was 0.705. In the case of `CNNCc1ccc(C(=O)NC(C)C)cc1` [Procarbazine hydrochloride], the “LBPA endosome anti-LBPA integrated intensity (z-score)” value is -1.08. As for `COCCOC(=O)C1=C(C)NC(C)=C(C(=O)OC(C)C)C1c1cccc([N+](=O)[O-])c1` (stereo not drawn) [Nimodipine], the “LBPA endosome anti-LBPA integrated intensity (z-score)” value came to 0.468. Regarding `NC[C@@H]1O[C@@H](O[C@H]2[C@H](O)[C@@H](O[C@H]3O[C@H](CO)[C@@H](O)[C@H](N)[C@H]3O)[C@H](N)C[C@@H]2N)[C@@H](O)[C@H](O)[C@H]1O` [Kanamycin A sulfate], the “LBPA endosome anti-LBPA integrated intensity (z-score)” value was -0.981. With `OC[C@H]1O[C@@H](Oc2ccc(O)cc2)[C@H](O)[C@@H](O)[C@@H]1O` [Arbutin], the “LBPA endosome anti-LBPA integrated intensity (z-score)” value worked out at 0.327. Regarding `CCOC(=O)[C@@](C)(N)Cc1ccc(O)c(O)c1` [Methyldopate hydrochloride], the “LBPA endosome anti-LBPA integrated intensity (z-score)” value was -0.632. In the case of `CC1(C)S[C@@H]2[C@H](NC(=O)[C@H](N)c3ccccc3)C(=O)N2[C@H]1C(=O)O` [Ampicillin trihydrate], the “LBPA endosome anti-LBPA integrated intensity (z-score)” value is -0.403. For the compound `Oc1ncnc2[nH]ncc12` [Allopurinol], the “LBPA endosome anti-LBPA integrated intensity (z-score)” value was 0.486. For `CO/N=C(\C(=O)N[C@@H]1C(=O)N2C(C(=O)O)=C(COC(N)=O)CS[C@H]12)c1ccco1` [Cefuroxime sodium salt] the value was -0.812; for `OCCN1CCN(CC/C=C2/c3ccccc3Sc3ccc(Cl)cc32)CC1` [Zuclopenthixol hydrochloride], 1.68; for `Cn1nnnc1SCC1=C(C(=O)O)N2C(=O)[C@@H](NC(=O)[C@H](O)c3ccccc3)[C@H]2SC1` [Cefamandole sodium salt], -0.416. On to `CC(N/C(=N\C#N)Nc1ccncc1)C(C)(C)C` (stereo not drawn) [Pinacidil], for which the “LBPA endosome anti-LBPA integrated intensity (z-score)” value is -0.897. For the compound `COc1ccccc1Oc1c(NS(=O)(=O)c2ccc(C(C)(C)C)cc2)nc(-c2ncccn2)nc1OCCO` [Bosentan], the “LBPA endosome anti-LBPA integrated intensity (z-score)” value is -0.445.

Regarding `CC(C)(O/N=C(\C(=O)N[C@@H]1C(=O)N2C(C(=O)[O-])=C(C[n+]3ccccc3)CS[C@H]12)c1csc(N)n1)C(=O)O` [Ceftazidime pentahydrate], the “LBPA endosome anti-LBPA integrated intensity (z-score)” value was -0.783. The same measure for `Nc1nc2c(ncn2COC(CO)CO)c(=O)[nH]1` [Ganciclovir]: 0.382; for `CCN(CCCc1ccccc1)CCCc1ccccc1` [Alverine citrate salt]: 1.56; for `CC(=O)OC(C)C[N+](C)(C)C` (stereo not drawn) [Methacholine chloride]: 0.107. As for `C[C@@H](c1ncncc1F)[C@](O)(Cn1cncn1)c1ccc(F)cc1F` [Voriconazole], the “LBPA endosome anti-LBPA integrated intensity (z-score)” value is -0.198. For the compound `Nc1nc(F)nc2c1ncn2[C@@H]1O[C@H](CO)[C@@H](O)[C@@H]1O` [Fludarabine], the “LBPA endosome anti-LBPA integrated intensity (z-score)” value is 1.27. On to `Cc1ccc2c(c1)c1c3n2CCNC3CCC1` (stereo not drawn) [Pirlindole mesylate], for which the “LBPA endosome anti-LBPA integrated intensity (z-score)” value turned out to be 0.024. Take `O=C(O[C@@H]1C[C@@H]2C[C@H]3C[C@H](C1)N2CC3=O)c1c[nH]c2ccccc12` [Dolasetron mesilate]: the “LBPA endosome anti-LBPA integrated intensity (z-score)” value is -0.27.

Consider `COC(=O)C1=C(C)NC(C)=C(C(=O)OCC(C)C)C1c1ccccc1[N+](=O)[O-]` (stereo not drawn) [Nisoldipine], for which the “LBPA endosome anti-LBPA integrated intensity (z-score)” value stood at 1.99. In the case of `CN(Cc1cnc2nc(N)nc(N)c2n1)c1ccc(C(=O)N[C@@H](CCC(=O)O)C(=O)O)cc1` (racemic) [Amethopterin (R,S)], the “LBPA endosome anti-LBPA integrated intensity (z-score)” value was 2.61. Consider `NS(=O)(=O)c1cc2c(cc1Cl)NC(CC1CCCC1)NS2(=O)=O` (stereo not drawn) [Cyclopenthiazide], for which the “LBPA endosome anti-LBPA integrated intensity (z-score)” value is -0.971. As for `NC(=O)c1cc[n+](CC2=C(C(=O)[O-])N3C(=O)[C@@H](NC(=O)[C@@H](c4ccccc4)S(=O)(=O)O)[C@H]3SC2)cc1` [Cefsulodin sodium salt], the “LBPA endosome anti-LBPA integrated intensity (z-score)” value was -0.634. `CS(=O)(=O)c1ccc(C2=C(c3ccccc3)C(=O)OC2)cc1` [Rofecoxib]: the “LBPA endosome anti-LBPA integrated intensity (z-score)” value was -1.7. For the compound `O=c1oc2ccccc2c(O)c1Cc1c(O)c2ccccc2oc1=O` [Dicumarol], the “LBPA endosome anti-LBPA integrated intensity (z-score)” value was -0.834.
